Source: PubChem
BAZ2B block: qHTS Assay for Inhibitors of BAZ2B | Bromodomain adjacent to zinc finger domain protein 2B (Homo sapiens), Q9UIF8 | AlphaScreen BAZ2B-H3K14Ac peptide displacement | Potency, µM (highest dose often 114 µM), without a hit: at the highest dose activity change, negative = inhibition, most hits filed as inhibitors | 360,000 tested, 4.4% active; note: potency is the fitted concentration of half-maximal effect; % is set by controls: 0 for no effect and ±100 for the full control effect; nearly all actives have a fitted effect of over 60% in size
Target sequence (Q9UIF8 whole entry, looked up, the tested form may be a part): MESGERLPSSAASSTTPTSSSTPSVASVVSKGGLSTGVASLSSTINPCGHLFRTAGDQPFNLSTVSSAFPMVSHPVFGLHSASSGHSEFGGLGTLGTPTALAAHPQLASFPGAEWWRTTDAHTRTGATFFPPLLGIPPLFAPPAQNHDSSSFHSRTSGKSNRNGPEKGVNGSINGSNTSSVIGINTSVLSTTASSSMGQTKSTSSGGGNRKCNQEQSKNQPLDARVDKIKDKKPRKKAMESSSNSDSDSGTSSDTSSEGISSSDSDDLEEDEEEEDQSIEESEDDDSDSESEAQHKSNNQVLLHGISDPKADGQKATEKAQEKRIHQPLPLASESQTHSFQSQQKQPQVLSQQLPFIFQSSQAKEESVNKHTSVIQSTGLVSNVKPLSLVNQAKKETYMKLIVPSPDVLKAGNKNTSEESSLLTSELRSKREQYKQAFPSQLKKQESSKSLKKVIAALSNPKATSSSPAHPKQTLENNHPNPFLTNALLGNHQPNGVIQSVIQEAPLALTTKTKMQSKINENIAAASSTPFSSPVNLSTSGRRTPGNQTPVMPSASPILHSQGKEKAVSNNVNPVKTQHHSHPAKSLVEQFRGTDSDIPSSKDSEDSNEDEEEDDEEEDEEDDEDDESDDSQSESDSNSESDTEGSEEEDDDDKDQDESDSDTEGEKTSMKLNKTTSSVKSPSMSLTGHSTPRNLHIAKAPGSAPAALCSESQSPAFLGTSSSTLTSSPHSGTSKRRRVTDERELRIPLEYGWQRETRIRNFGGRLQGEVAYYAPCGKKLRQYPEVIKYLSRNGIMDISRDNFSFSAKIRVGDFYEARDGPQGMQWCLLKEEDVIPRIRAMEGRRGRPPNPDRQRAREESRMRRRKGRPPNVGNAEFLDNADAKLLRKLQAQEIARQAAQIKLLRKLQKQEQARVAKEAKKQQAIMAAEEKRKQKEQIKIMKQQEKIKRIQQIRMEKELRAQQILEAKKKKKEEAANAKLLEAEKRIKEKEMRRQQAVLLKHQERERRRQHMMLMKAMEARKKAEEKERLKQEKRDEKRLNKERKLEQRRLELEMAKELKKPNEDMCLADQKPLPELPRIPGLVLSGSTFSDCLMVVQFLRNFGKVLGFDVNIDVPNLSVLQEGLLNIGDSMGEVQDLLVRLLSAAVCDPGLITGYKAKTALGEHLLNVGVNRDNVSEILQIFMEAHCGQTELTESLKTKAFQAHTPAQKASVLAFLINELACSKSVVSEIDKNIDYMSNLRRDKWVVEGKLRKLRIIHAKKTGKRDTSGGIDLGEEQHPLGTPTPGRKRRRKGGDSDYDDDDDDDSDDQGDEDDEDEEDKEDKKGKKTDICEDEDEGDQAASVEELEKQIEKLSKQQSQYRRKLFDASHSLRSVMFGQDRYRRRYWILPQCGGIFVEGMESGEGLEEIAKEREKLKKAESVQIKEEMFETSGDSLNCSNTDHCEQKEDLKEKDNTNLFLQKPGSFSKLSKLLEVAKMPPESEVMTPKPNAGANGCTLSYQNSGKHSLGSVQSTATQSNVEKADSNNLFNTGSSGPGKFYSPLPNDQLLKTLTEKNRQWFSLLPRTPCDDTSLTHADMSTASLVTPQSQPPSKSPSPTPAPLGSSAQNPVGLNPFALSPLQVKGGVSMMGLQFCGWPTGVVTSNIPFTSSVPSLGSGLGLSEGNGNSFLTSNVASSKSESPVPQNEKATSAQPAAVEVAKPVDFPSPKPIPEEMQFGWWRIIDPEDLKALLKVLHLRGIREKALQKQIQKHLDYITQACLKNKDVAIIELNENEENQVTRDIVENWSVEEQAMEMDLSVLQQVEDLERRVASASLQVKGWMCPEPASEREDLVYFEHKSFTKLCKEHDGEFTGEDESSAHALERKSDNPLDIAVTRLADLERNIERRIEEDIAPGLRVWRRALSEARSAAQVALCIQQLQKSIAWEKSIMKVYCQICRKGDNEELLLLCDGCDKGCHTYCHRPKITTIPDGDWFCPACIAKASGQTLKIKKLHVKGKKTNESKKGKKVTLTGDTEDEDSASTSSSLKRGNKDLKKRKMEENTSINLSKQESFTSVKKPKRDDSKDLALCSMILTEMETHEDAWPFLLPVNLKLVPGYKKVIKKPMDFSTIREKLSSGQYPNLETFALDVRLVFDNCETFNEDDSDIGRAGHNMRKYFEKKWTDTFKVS
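Multi-concentration screen (max 110 uM) measuring displacement of acetylated histone H3 peptide from BAZ2B by AlphaScreen, using 50 nM protein, 50 nM peptide and 10 ug/mL streptavidin donor plus Ni-chelate acceptor beads.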
PI5P4Ka inh: qHTS for Inhibitors of phosphatidylinositol 5-phosphate 4-kinase (PI5P4K) | AID 652105, 2013 | 330,000 tested, 1.2% active | Phosphatidylinositol 5-phosphate 4-kinase type-2 alpha (Homo sapiens), P48426 | PI5P4Kalpha enzyme, ADP-Glo luminescence, 60 min; hits give low values | max response, %; active = max response of -50% or lower; inconclusive = between -30% and -50%; inactive = -30% or higher; note: value at the top dose of about 77 µM; % is set by controls: 0 for no effect and ±100 for the full control effect
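Controls without substrate or without enzyme flank wells where PI5P4Kalpha converts substrate using 5 microM ATP (final). Incubation lasts 60 minutes at room temperature; ADP formed is read by ADP-Glo luminescence.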
HP1b binding inh: HTS for Inhibitors of HP1-beta Chromodomain Interactions with Methylated Histone Tails. 390,000 tested, 0.56% active. Potency, µM (highest dose often 114 µM), without a hit: at the top dose activity change, negative = inhibition, most hits filed as inhibitors. AlphaScreen HP1-beta / biotin-H3K9me3 peptide binding; note: potency is the fitted concentration of half-maximal effect; nearly all actives have a fitted effect of over 70% in size
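AlphaScreen: HP1-beta (50 nM) preformed 30 min with biotin-H3(1-18)K9me3 peptide (50 nM) in PBS pH 7.4, 0.01% Tween-20. Compound added for 30 min at RT, then streptavidin donor/nickel chelate acceptor beads (10 ug/mL) for 30 min.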
G9a inh-1: qHTS Assay for Inhibitors of Histone Lysine Methyltransferase G9a; Histone-lysine N-methyltransferase EHMT2 (Homo sapiens), Q96KQ7; G9a H3K9 monomethylation, AlphaScreen, 2 h; Potency, µM (titrated, usually from 102 µM), inactives show top-dose activity, negative = inhibition, actives largely listed as inhibitors; 350,000 tested, 8.8% active; AID 504332, 2011; note: potency is the fitted concentration of half-maximal effect; % is set by controls: 0 for no effect and ±100 for the full control effect; nearly all actives have a fitted effect of over 75% in size
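Compounds were preincubated with 20 nM G9a for 15 min, after which biotinylated H3K9 peptide (500 nM) and SAM (20 uM) started a 2 h room-temperature reaction. Monomethylated product was quantified by antibody-based AlphaScreen chemiluminescence.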
JMJD2A Tudor: qHTS Assay for Inhibitors of JMJD2A-Tudor Domain | Lysine-specific demethylase 4A (Homo sapiens), O75164 | Potency, µM (series often up to 114 µM), for the others: top-dose activity change, negative = inhibition, actives largely listed as inhibitors | AlphaScreen JMJD2A-Tudor / H3K4me3 peptide binding | AID 504339, 2011 | 390,000 tested, 4.4% active; note: potency is the fitted concentration of half-maximal effect; % is set by controls: 0 for no effect and ±100 for the full control effect; nearly all actives have a fitted effect of over 50% in size
L3MBTL1 block: qHTS Assay for the Inhibitors of L3MBTL1. Potency, µM (highest dose often 57.1 µM), for inactives: top-dose activity, negative = inhibition, actives largely listed as inhibitors. AID 485360, 2010. AlphaScreen L3MBTL1–H3K9me1 peptide binding. 230,000 tested, 0.66% active; note: potency is the fitted concentration of half-maximal effect; % is set by controls: 0 for no effect and ±100 for the full control effect; nearly all actives have a fitted effect of over 60% in size
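L3MBTL1 (50 nM) pre-complexed 30 min with biotinylated H3(1-15)K9me1 peptide (75 nM), then compounds added for 30 min at room temperature; AlphaScreen streptavidin donor/nickel chelate acceptor beads (10 ug/mL final) read after 30 min dark incubation.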
G9a inh-2: qHTS Assay for Inhibitors of Histone Lysine Methyltransferase G9a: Hit Confirmation | shares compounds with JMJD2A Tudor | G9a H3K9 monomethylation, AlphaScreen, 2 h | Potency, µM, actives largely listed as inhibitors | AID 588344, 2011 | 370 tested, 89% active; note: potency is the fitted concentration of half-maximal effect; nearly all actives have a fitted effect of over 65% in size
RGS4 inh: qHTS for Inhibitors of Regulator of G Protein Signaling(RGS) 4: Hit Validation | shares compounds with JMJD2A Tudor | RGS4 GAP activity, Transcreener GDP fluorescence polarization | Potency, µM, hits mostly inhibitors | 25 tested, 80% active
The depositor's hits bear a star; ? = inconclusive; nt = not tested or not shown; [ ] = dose if it differs, or a comment. Compounds with a hit are over-represented: about 11% of the library has one in this group of screens. Unless noted, calls come from the whole dose curve; as a rule, active = well fitted curve in the direction sought with a large enough effect; inconclusive = small, poorly fitted or top-dose-only effect, or another doubt; inactive = no such curve, though single readings can be large; an effect the other way counts as inactive or inconclusive.

SMILES	BAZ2B block	PI5P4Ka inh	HP1b binding inh	G9a inh-1	JMJD2A Tudor	L3MBTL1 block	G9a inh-2	others
CCN(CC)CCCOC(=O)C1(c2ccccc2)CCCC1	-19.4%	6.2	12.9%	-50.3%[59 µM]	0.8%	nt	nt
COc1ccc(-c2nc(SCC(=O)Nc3c(C)cc(C)cc3C)n[nH]2)cc1	-1.4%	nt	30.6%[57 µM]	2.8%[59 µM]	2.6%	nt	nt
NC(=O)C1CC2(NC(=O)NC2=O)c2cc(F)ccc2O1 (centres undefined)	nt	nt	nt	-1.6%[12.7 µM]	nt	nt	nt
CNc1ncncc1-c1ccccc1C(F)(F)F	nt	nt	nt	?	nt	nt	nt	RGS4 inh=26.7*
O=C(Nc1ccc(N2CCCCCC2)cc1)c1ccccc1Cl	28.2µM*	4.2	35.5µM*	2.51µM*	31.6µM*	?	7.08*
Cc1ccc(-c2nc3cccc(C)n3c2Nc2ccc(F)cc2)o1	nt	nt	?	nt	56.2µM*	nt	nt	RGS4 inh=18.9*
Cc1cc(C)cc(C(=O)Nc2ccc(N3CCCC3)cc2)c1	?	-13.5	-13.0%	-126.8%	?	-6.1%[2.29 µM]	0.71*
O=C1C2C3C=CC(C3)C2C(=O)N1c1cccc2ccccc12 (centres undefined)	2.2%	1.8	27.0%	-4.9%	-10.3%	nt	nt
Cc1ccc(NC(=O)CN(C)Cc2c(O)ccc3ccccc23)cc1	-32.6%	?	-12.3%	1.41µM*	79.4µM*	nt	0.632*
Cc1ccc(NC(=O)C2CCN(S(=O)(=O)c3c(C)noc3C)CC2)c(C)c1	2.3%	nt	25.7%	10.3%[59 µM]	-3.4%	nt	nt
CC(C(=O)N1CCCCC1)N(C)CC(=O)Nc1cccc(F)c1 (centres undefined)	15.8µM*	0.5	-21.7%	?	25.1µM*	1.7%	44.7*
Cn1c(=O)n(C)c2cc(S(=O)(=O)Nc3ccccc3C(=O)O)ccc21	-31.1%	-4.7	20.0%	8.2%	-18.2%	4.3%	nt
COc1ccc(OC)c(CNC(=O)c2ccc3nc(C(C)C)oc3c2)c1	-7.4%	nt	9.0%[57 µM]	3.9%[59 µM]	-15.3%	nt	nt
COC(=O)Cn1ccnc1[N+](=O)[O-]	nt	-3.6	nt	nt	nt	nt	nt
CC1(c2ccc(OC(F)F)cc2)NC(=O)N(CC(=O)Nc2ccccc2)C1=O (centres undefined)	-10.0%	0.5	9.8%	20.8%	9.2%	nt	nt
CCOC(=O)c1ccc(S(=O)(=O)N2CCN(Cc3cc4c(cc3O)OCO4)CC2)cc1	-33.6%	4.1	11.4%	0.398µM*	-21.1%	-9.2%	0.893*
Cc1cn2c(=O)cc(COc3cccc(NC(=O)c4ccc(C(C)(C)C)cc4)c3)nc2s1	-35.1%	nt	16.4%	0.794µM*	-23.8%	nt	?
O=C(CCN1CCC(c2ccccc2)C1)c1ccc2c(c1)OCCO2 (centres undefined)	?	-4.8	13.2%	7.94µM*	-23.7%	nt	5.13*
COc1ccc(NC(C)c2cc(Cl)ccc2O)cc1 (centres undefined)	31.6µM*	2.0	70.8µM*	?	8.9%[11.4 µM]	?	?
CCn1cnc2cc(NCc3ccc(C)cc3)ccc21	?	nt	-10.4%	1.58µM*	?	nt	4.47*
Cc1cc(/C=C2\SC(=O)NC2=O)c(C)n1-c1ccc(N(C)C)cc1	6.5%	4.7	1.9%	13.7%	-16.3%	-0.8%	nt
CCOc1ccc(CNc2ccc3c(c2)ncn3C)cc1	?	-4.0	-17.8%	?	?	-25.5%	1.78*
COc1ccc(/C=C2/Sc3ccc(C(=O)NCCCN4CCOCC4)cc3NC2=O)cc1OC	?	-10.4	-2.5%[57 µM]	?	?	nt	nt
c1csc(Cc2nn3c(-c4n[nH]c5c4CCC5)nnc3s2)c1	?	?	-15.3%	?	?	nt	12.6*
NC(=O)C1CCN(S(=O)(=O)c2cc3c(cc2Cl)NC(=O)CO3)CC1	2.1%	nt	?	-2.0%[59 µM]	-7.7%	nt	nt
SMILES	BAZ2B block	PI5P4Ka inh	HP1b binding inh	G9a inh-1	JMJD2A Tudor	L3MBTL1 block	G9a inh-2	others
Cc1ccccc1OCc1ccc(-c2nc(C#N)c(N3CCN(c4ccccc4)CC3)o2)o1	?	nt	8.1%	?	-31.1%	nt	?
Cc1cccc(OCC(=O)N(C)CCc2ccccn2)c1	35.5µM*	-3.8	?	?	?	nt	10*
CCOc1cccc(CNc2ccc(O)cc2)c1OCc1ccc(Cl)cc1Cl	?	-19.5	?	2.51µM*	-34.7%	?	2.52*
CC(C)(C)c1ccc(C(=O)N/C(=C\c2ccco2)C(=O)O)cc1	-34.2%	2.3	48.9%	?	-2.7%	?	nt
O=C(NCc1cccs1)c1ccccc1F	2.9%	1.6	43.3%	-9.6%[59 µM]	10.1%	2.5%	nt
CC(C)N(C(=O)Cn1cc(S(=O)(=O)Cc2ccc(Br)cc2)c2ccccc21)C(C)C	-2.6%	nt	35.4%	0.8%[59 µM]	0.4%	nt	nt
CC1CCCC(C)N1C(=O)COC(=O)CCc1nc2ccccc2c(=O)[nH]1 (centres undefined)	6.7%	0.5	27.3%	?	12.3%	4.1%	nt
Cc1ccc(OCC(=O)Nc2cccc(-c3nc4ccccc4s3)c2)cc1	0.5%	nt	-14.4%	2.51µM*	-12.3%	nt	11.2*
Cc1ccc2occ(CC(=O)N(Cc3ccccc3Cl)C3CCS(=O)(=O)C3)c2c1 (centres undefined)	?	nt	46.9%	-5.0%[59 µM]	-15.3%	nt	nt
COc1ccc(OCC2c3cc(OC)c(OC)cc3CCN2C(=O)COc2ccc(Cl)cc2Cl)cc1 (centres undefined)	-23.5%	nt	7.2%	-31.8%[59 µM]	-35.8%	nt	nt
O=C(COc1ccccc1F)NC1CC(=O)N(c2ccc3c(c2)OCCO3)C1 (centres undefined)	4.3%	nt	20.0%	-4.4%[59 µM]	2.3%	nt	nt
CN(C)S(=O)(=O)c1ccc(C(=O)NC(=O)CSc2nnnn2C)cc1	nt	-0.4	33.8%	nt	-4.1%	7.3%	nt
CCn1cnc2cc(NCc3nc4ccccc4n3C)ccc21	?	nt	-3.8%	2.51µM*	-34.8%	nt	?
Cc1c(Cl)cccc1-n1c(SCC(=O)NCc2ccccc2)nc2n[nH]c(C)c2c1=N	1.2%	nt	32.0%	3.7%[59 µM]	-7.4%	nt	nt
